From the supplement of paper PMC12494721

Columns and labels:
Conditions in all cases: 20 µM; incubation time: 27 h, anaerobic, 37 °C;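 for the amine columns active = adjusted P below 0.05 in both replicates with a change the same way and a mean fold change under 0.8 or over 1.25; inactive = the rest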
[1] = tested on: Clostridium sporogenes DSM 1664; assay: growth (OD595) fold change vs plate DMSO controls (fold change (ratio)); higher = more growth
In short: (§1)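 Shaken 96-well cultures in mGAM, grown anaerobically for 27 h at 37 °C, were read at 595 nm. OD came from blank-subtracted readings, corrected for background with 20 µM compound solutions in water and scaled by a calibration factor of 5. Growth is the fold change versus the plate's median DMSO control. Values average 2 biological replicates, and any fold change above 1.5 is NA.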

[2] = tested on: Escherichia coli IAI1; assay: as above
In short: as §1

[3] = tested on: Klebsiella aerogenes DSM 30053; assay: as above
In short: as §1

[4] = tested on: Ruminococcus gnavus DSM 108212; assay: as above
In short: as §1

[5] = tested on: Klebsiella aerogenes DSM 30053; assay: fold change of Histamine concentration vs plate DMSO controls (fold change (ratio)); higher = more amine produced, active = hit call of the paper (significant change in both replicates, either direction)
In short: (§2)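 Amines were quantified by LC–triple-quadrupole MS in dynamic MRM mode against external calibration curves, with drift correction within each batch. The samples were whole anaerobic mGAM cultures of four gut bacterial strains, grown for 27 h at 37 °C in 80 µL wells and extracted with cold acetonitrile/methanol with 0.1% formic acid, then centrifuged. Values are reported as fold change over DMSO controls on the same plate. The mean of 2 biological replicates is given.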

[6] = tested on: Clostridium sporogenes DSM 1664; assay: fold change of Tryptamine concentration vs plate DMSO controls (fold change (ratio)); higher = more amine produced, active = hit call of the paper (significant change in both replicates, either direction)
In short: as §2

[7] = tested on: Ruminococcus gnavus DSM 108212; assay: as above
In short: as §2

[8] = tested on: Escherichia coli IAI1; assay: fold change of Putrescine concentration vs plate DMSO controls (fold change (ratio)); higher = more amine produced, active = hit call of the paper (significant change in both replicates, either direction)
In short: as §2

[9] = tested on: Klebsiella aerogenes DSM 30053; assay: as above
In short: as §2

[10] = tested on: Escherichia coli IAI1; assay: fold change of Cadaverine concentration vs plate DMSO controls (fold change (ratio)); higher = more amine produced, active = hit call of the paper (significant change in both replicates, either direction)
In short: as §2

[11] = tested on: Klebsiella aerogenes DSM 30053; assay: as above
In short: as §2

[12] = tested on: Ruminococcus gnavus DSM 108212; assay: fold change of 2-Phenylethylamine concentration vs plate DMSO controls (fold change (ratio)); higher = more amine produced, active = hit call of the paper (significant change in both replicates, either direction)
In short: as §2

SMILES | growth [1] | growth [2] | growth [3] | growth [4] | fold change of Histamine concentration [5] | fold change of Tryptamine concentration [6] | fold change of Tryptamine concentration [7] | fold change of Putrescine concentration [8] | fold change of Putrescine concentration [9] | fold change of Cadaverine concentration [10] | fold change of Cadaverine concentration [11] | fold change of 2-Phenylethylamine concentration [12]
O=C(CCCN1CCC(n2c(=O)[nH]c3ccccc32)CC1)c1ccc(F)cc1 [Benperidol] | 1.07 | 0.943 | 0.941 | 0.827 | 1 (inactive) | 1.01 (inactive) | 1.03 (inactive) | 0.998 (inactive) | 1.02 (inactive) | 1.02 (inactive) | 1.02 (inactive) | 1.05 (inactive)
Nc1c(Cl)c(F)nc(OCC(=O)O)c1Cl | 0.964 | 1.01 | 1.05 | 1.03 | 0.96 (inactive) | 1.03 (inactive) | 1.04 (inactive) | 0.986 (inactive) | 0.955 (inactive) | 0.95 (inactive) | 1.01 (inactive) | 1.05 (inactive)
C=CCC1(CC(C)C)C(=O)NC(=O)NC1=O [Butalbital] | 1.07 | 1.04 | 0.966 | 0.589 | 1.01 (inactive) | 1 (inactive) | 1 (inactive) | 0.995 (inactive) | 1.01 (inactive) | 1.02 (inactive) | 0.997 (inactive) | 1 (inactive)
CC[C@H](C)[C@H]1O[C@]2(C=C[C@@H]1C)C[C@@H]1C[C@@H](C/C=C(\C)[C@@H](O[C@H]3C[C@H](OC)[C@@H](O[C@H]4C[C@H](OC)[C@@H](O)[C@H](C)O4)[C@H](C)O3)[C@@H](C)/C=C/C=C3\CO[C@@H]4[C@H](O)C(C)=C[C@@H](C(=O)O1)[C@]34O)O2.CO[C@H]1C[C@H](O[C@H]2[C@H](C)O[C@@H](O[C@@H]3/C(C)=C/C[C@@H]4C[C@@H](C[C@]5(C=C[C@H](C)[C@@H](C(C)C)O5)O4)OC(=O)[C@@H]4C=C(C)[C@@H](O)[C@H]5OC/C(=C\C=C\[C@@H]3C)[C@]54O)C[C@@H]2OC)O[C@@H](C)[C@@H]1O | 1.09 | 1.01 | 1.05 | 1.05 | 0.985 (inactive) | 0.855 (inactive) | 0.906 (inactive) | 0.989 (inactive) | 0.99 (inactive) | 0.968 (inactive) | 0.996 (inactive) | 0.885 (inactive)
COC(=O)N(OC)c1ccccc1COc1ccn(-c2ccc(Cl)cc2)n1 | 0.99 | 0.988 | 1.07 | 1.02 | 1.02 (inactive) | 1.02 (inactive) | 0.921 (inactive) | 1.04 (inactive) | 1.02 (inactive) | 1.01 (inactive) | 1 (inactive) | 0.888 (inactive)
CCSC(C)CC1CC(=O)C(/C(CC)=N/OC/C=C/Cl)=C(O)C1 (mixture of isomers) | 0.928 | 1.04 | 0.988 | 0.939 | 1.02 (inactive) | 1.01 (inactive) | 1.03 (inactive) | 1.02 (inactive) | 0.996 (inactive) | 1 (inactive) | 1.01 (inactive) | 0.99 (inactive)
CNC(=O)CSP(=S)(OC)OC | 0.992 | 1.06 | 1 | 0.99 | 1.07 (inactive) | 1.01 (inactive) | 1.13 (inactive) | 0.998 (inactive) | 0.888 (inactive) | 1.01 (inactive) | 1.12 (inactive) | 1.43 (inactive)
C#C[C@]1(O)C=C[C@H]2[C@@H]3CCC4=CC(=O)CC[C@@H]4[C@H]3CC[C@@]21CC [Gestodene] | 1.16 | 1.02 | 1 | 0.924 | 1 (inactive) | 1.03 (inactive) | 1.01 (inactive) | 1.02 (inactive) | 0.993 (inactive) | 0.995 (inactive) | 0.988 (inactive) | 0.977 (inactive)
CN1COCN(Cc2cnc(Cl)s2)/C1=N\[N+](=O)[O-] | 0.973 | 1.02 | 1 | 0.969 | 1.01 (inactive) | 0.906 (inactive) | 0.912 (inactive) | 1.03 (inactive) | 1.01 (inactive) | 1.03 (inactive) | 0.993 (inactive) | 0.88 (inactive)
CC(C)(C)C(O)C(Oc1ccc(Cl)cc1)n1cncn1 (stereo unspecified) | 0.989 | 1.11 | 0.994 | 0.928 | 0.993 (inactive) | 0.962 (inactive) | 0.998 (inactive) | 1.08 (inactive) | 0.999 (inactive) | 0.937 (inactive) | 1 (inactive) | 0.975 (inactive)
NCCCNCCSP(=O)(O)O [Amifostine] | 0.94 | 1 | 1.12 | 1.38 | 0.978 (inactive) | 1.01 (inactive) | 1.03 (inactive) | 1 (inactive) | 0.999 (inactive) | 1.01 (inactive) | 0.999 (inactive) | 1.01 (inactive)
CC(C)OC(=O)C(C(=O)OC(C)C)=C1SCCS1 | 1.07 | 0.971 | 1.02 | 1.08 | 0.989 (inactive) | 0.999 (inactive) | 1 (inactive) | 1.02 (inactive) | 1 (inactive) | 0.976 (inactive) | 1 (inactive) | 0.956 (inactive)
CCOC(=O)OC1=C(c2cc(C)ccc2C)C(=O)N[C@]12CC[C@@H](OC)CC2 | 0.93 | 1.02 | 0.993 | 0.921 | 1.01 (inactive) | 0.974 (inactive) | 1.02 (inactive) | 1 (inactive) | 1 (inactive) | 0.963 (inactive) | 1 (inactive) | 1.04 (inactive)
